STK33 kin inh: human STK33 kinase inhibition | Q9BYT3 | ADP-Glo luminescence, MBP substrate | inhibition, % at 12.5 µM | 27,000 tested, 0.44% active | AID 2322; in the data active = inhibition above about 20%; inconclusive = no clear call, values can overlap the other calls
Target sequence (Q9BYT3 whole entry, looked up): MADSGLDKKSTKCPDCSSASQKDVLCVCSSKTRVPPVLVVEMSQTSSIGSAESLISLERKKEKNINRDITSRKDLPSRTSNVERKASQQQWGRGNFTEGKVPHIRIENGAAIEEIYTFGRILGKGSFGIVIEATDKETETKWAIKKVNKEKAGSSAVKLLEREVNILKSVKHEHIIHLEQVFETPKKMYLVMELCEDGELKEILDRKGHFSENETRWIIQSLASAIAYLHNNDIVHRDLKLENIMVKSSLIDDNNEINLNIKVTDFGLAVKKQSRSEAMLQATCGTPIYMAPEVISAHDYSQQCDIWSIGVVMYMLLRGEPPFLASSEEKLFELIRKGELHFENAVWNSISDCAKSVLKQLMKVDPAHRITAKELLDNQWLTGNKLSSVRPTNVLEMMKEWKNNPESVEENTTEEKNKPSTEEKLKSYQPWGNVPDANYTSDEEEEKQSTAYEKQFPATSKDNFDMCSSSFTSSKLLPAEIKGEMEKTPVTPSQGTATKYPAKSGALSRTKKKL
ID4 SMM: ID4 (human) binding. P47928. AID 624137. small molecule microarray, Flag-ID4 binding, fluorescence F/B. 31,000 tested, 1.2% active. calls only; call rule not given here;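 also: a binder raises fluorescence above local background on the spot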
mut p53 react: mutant p53 pathway reactivation; AID 624151; activation, % at 9.98 µM; 28,000 tested, 1.5% active; SW480 PUMA-promoter luciferase; in the data active = activation above about 52%; inconclusive = no clear call, values can overlap the other calls
NOMO-1 viab: STK33 inhibitor candidate reducing NOMO-1 cell viability; NOMO-1 AML viability, CellTiter-Glo luminescence, 72 h; inhibition, % (concentration not given with the values); 37,000 tested, 7.5% active; in the data active = inhibition above about 80%; inconclusive = no clear call, values can overlap the other calls
Starred values were filed as active, the others as inactive; i = inactive; ? = inconclusive; nt = no result shown; + = active, no number; ! = a repeat was not active. This is one part of a sample in which hits are shown more often than they occur.

SMILES	STK33 kin inh	ID4 SMM	mut p53 react	NOMO-1 viab
COc1ccc(OC)c(NC(=O)COc2ccc(C(C)(C)C)cc2)c1	-3	i	64*	-13
Cc1noc(C)c1NC(=O)N(C)C[C@H]1Oc2c(NC(=O)c3nc4ccccc4s3)cccc2C(=O)N([C@@H](C)CO)C[C@H]1C	nt	i	-7	22
C[C@@H]1CN([C@@H](C)CO)C(=O)c2cccc(NS(=O)(=O)c3ccc(F)cc3)c2O[C@@H]1CN(C)Cc1ccc(C(=O)Nc2ccccc2N)cc1	nt	nt	nt	129*
O=C(c1ccccc1NS(=O)(=O)c1ccccc1[N+](=O)[O-])N1CCOCC1	3	i	-12	-18
CC1(C)CC(=O)C=C(Sc2nc3ccccc3o2)C1	-1	nt	nt	120*
C[C@@H]1CN([C@H](C)CO)C(=O)Cc2cc(NC(=O)CCCCCC(=O)Nc3ccccc3N)ccc2O[C@H]1CN(C)Cc1ccc(C(F)(F)F)cc1	nt	nt	nt	114*
COc1ccc(C)cc1N(CC(=O)N1CCN(c2cc(Cl)ccc2C)CC1)S(C)(=O)=O	-3	i	9	12
C[C@H](CO)N1C[C@H](C)[C@H](CN(C)Cc2ccccc2)Oc2c(NC(=O)Nc3ccc(C(F)(F)F)cc3)cccc2C1=O	nt	nt	nt	74
O=C(CC1CC1)Nc1ccc2c(c1)[C@@H]1C[C@@H](CC(=O)N3CCCCC3)O[C@H](CO)[C@@H]1O2	nt	i	nt	nt
C[C@@H]1CN([C@H](C)CO)C(=O)Cc2cc(N(C)C)ccc2O[C@@H]1CN(C)Cc1ccc(Oc2ccccc2)cc1	-1	nt	nt	118*
Cc1noc(C)c1NC(=O)Nc1ccc2c(c1)C(=O)N([C@@H](C)CO)C[C@H](C)[C@@H](CN(C)C(=O)Nc1ccc3c(c1)OCO3)OCCCC[C@H](C)O2	nt	nt	-1	nt
C[C@H]1CN([C@@H](C)CO)C(=O)c2cc(-c3cccc(C(=O)N(C)C)c3)cnc2O[C@H]1CN(C)S(=O)(=O)c1cccc(F)c1	nt	nt	16	nt
C=CCNC(=O)CSc1nccc(-c2sc3sc(Br)c(C)c3c2C)n1	12	nt	nt	110*
CC1(C)CC[C@]2(C(=O)O[C@@H]3O[C@H](CO)[C@@H](O)[C@H](O)[C@H]3O)CC[C@]3(C)C(=CCC4[C@@]5(C)C[C@@H](O)[C@H](O)[C@@](C)(CO)C5CC[C@]43C)C2C1 (stereo partly specified)	3	i	-1	31
Cc1ccc2nc(S/C=C/C(=O)c3ccccc3)[nH]c2c1	?	nt	nt	123*
C[C@@H]1CCCCO[C@@H](CN(C)Cc2ccc(Cl)c(Cl)c2)[C@@H](C)CN([C@H](C)CO)C(=O)c2cc(NC(=O)C3CCCCC3)ccc2O1	4	nt	nt	114*
Cc1ccc(S(=O)(=O)N(C)C[C@@H]2Oc3c(cccc3N(C)C)C(=O)N([C@@H](C)CO)C[C@H]2C)cc1	nt	nt	nt	8
CC(=O)N[C@H]1CC[C@H](CC(=O)NCC2CCCCC2)O[C@@H]1CO	nt	i	nt	nt
C[C@@H]1CN([C@H](C)CO)C(=O)Cc2cc(NC(=O)CCCCCC(=O)Nc3ccccc3N)ccc2O[C@@H]1CN(C)Cc1ccc(C(F)(F)F)cc1	nt	nt	nt	141*
CC1CN=C(N(C(=O)Nc2ccccc2)c2cccc(C(F)(F)F)c2)S1 (stereo unspecified)	-2	nt	nt	35
CNC[C@H]1Oc2ccc(NS(=O)(=O)c3cccs3)cc2CC(=O)N([C@H](C)CO)C[C@H]1C	-1	i	-4	1
C[C@@H]1CN([C@H](C)CO)C(=O)Cc2cc(NC(=O)CCCCCC(=O)Nc3ccccc3N)ccc2O[C@H]1CN(C)CC1CC1	nt	nt	nt	51
C[C@@H]1CN([C@@H](C)CO)C(=O)Cc2cc(NS(=O)(=O)c3cccs3)ccc2O[C@@H]1CN(C)Cc1ccc(C(=O)Nc2ccccc2N)cc1	nt	nt	nt	90*
C[C@@H]1CN([C@H](C)CO)C(=O)c2cccc(NC(=O)CCCCCC(=O)Nc3ccccc3N)c2O[C@@H]1CN(C)Cc1ccc(Cl)c(Cl)c1	nt	nt	nt	134*
C[C@@H]1CN([C@@H](C)CO)C(=O)c2cc(NC(=O)Nc3ccccc3)ccc2O[C@@H]1CN(C)Cc1ccc(C(=O)O)cc1	nt	nt	nt	8
SMILES	STK33 kin inh	ID4 SMM	mut p53 react	NOMO-1 viab
C[C@H](CO)N1C[C@H](C)[C@H](CN(C)Cc2ccc(C(=O)Nc3ccccc3N)cc2)Oc2c(NC(=O)c3ccncc3)cccc2C1=O	nt	nt	nt	51
C[C@@H]1CN([C@H](C)CO)C(=O)c2cccc(NC(=O)Nc3ccc(F)cc3)c2O[C@H]1CN(C)Cc1ccc(C(F)(F)F)cc1	nt	i	-16	83*
COc1ccc(NC(=O)N(C)C[C@@H]2Oc3ccc(NS(=O)(=O)c4ccccc4)cc3C(=O)N([C@@H](C)CO)C[C@H]2C)cc1	nt	i	-2	24
C=C(C(=O)O[C@H]1C/C=C(/C)C[C@H](O)[C@H]2[C@H](C)C(=O)O[C@@H]2/C=C\1C)[C@@H]1CCC(=C)[C@@H]2C[C@H](O[C@@H]3O[C@H](CO)[C@@H](O)[C@H](O)[C@H]3O)C(=C)[C@@H]2C1	-3	nt	-19	118*
COc1ccc(NC(=O)N(C)C[C@@H]2Oc3c(NC(=O)C4CCOCC4)cccc3C(=O)N([C@@H](C)CO)C[C@H]2C)cc1	nt	nt	nt	-2
COc1ccc([Si](C)(C)[C@H]2[C@H](CCn3cc(CCO)nn3)O[C@@]3(C(=O)N(Cc4cccc(N5CCOC5=O)c4)c4ccccc43)[C@@H]2C)cc1	21*	i	nt	nt
COc1ccc(NC(=O)Nc2ccc3c(c2)C(=O)N([C@H](C)CO)C[C@@H](C)[C@@H](CN(C)Cc2ccc(Cl)c(Cl)c2)O3)cc1	nt	nt	nt	98*
CCNC(=O)C[C@H]1C=C[C@H](NC(=O)C2CCC2)[C@H](CO)O1	nt	i	nt	nt
Cc1ccc(S(=O)(=O)Nc2cccc3c2O[C@@H](CN(C)S(=O)(=O)c2ccccc2)[C@@H](C)CN([C@H](C)CO)C3=O)cc1	nt	nt	nt	20
CCC(C)S(=O)(=O)c1oc(-c2ccc(C)cc2)nc1S(=O)(=O)c1ccccc1 (stereo unspecified)	3	i	-80	116*
C[C@@H]1CN([C@@H](C)CO)C(=O)Cc2cc(N(C)C)ccc2O[C@@H]1CN(C)Cc1ccc(C(=O)Nc2ccccc2N)cc1	nt	nt	nt	140*
C[C@@H]1CN([C@@H](C)CO)C(=O)c2cc(-c3cccnc3)cnc2O[C@@H]1CN(C)C	nt	i	nt	nt
CCOC(=O)c1cnc(S/C=C/C(=O)c2ccc(C)cc2)nc1N	2	nt	nt	120*
CC1(C)CC[C@]2(C(=O)O[C@@H]3O[C@H](CO)[C@@H](O)[C@H](O)[C@H]3O)CC[C@]3(C)C(=CCC4[C@@]5(C)C[C@@H](O)[C@H](O)[C@](C)(CO)C5CC[C@]43C)C2[C@@H]1O (stereo partly specified)	2	i	nt	120*
C[C@@H]1CN([C@@H](C)CO)C(=O)c2cc(NC(=O)Nc3ccc(C(F)(F)F)cc3)ccc2O[C@@H]1CN(C)C(=O)Nc1ccc(F)cc1	nt	nt	nt	113*
[C-]#[N+]/C(C#N)=C\c1cc(C(C)(C)C)c(O)c(C(C)(C)C)c1	nt	i	-68	nt
C[C@H](CO)N1C[C@H](C)[C@@H](CN(C)Cc2ccc(Cl)c(Cl)c2)Oc2ccc(NS(=O)(=O)c3ccc(F)cc3)cc2C1=O	nt	nt	nt	35
COc1ccc(/C=C2/C(=O)C(C)(C(C)C)CCC2C)cc1 (stereo unspecified)	nt	nt	nt	94*
Cc1cc(C)cc(COc2ccc3c(C)c(CCC(=O)O)c(=O)oc3c2C)c1	0	i	4	-2
C[C@@H]1CCCCO[C@@H](CN(C)Cc2ccc(C(=O)Nc3ccccc3N)cc2)[C@@H](C)CN([C@H](C)CO)C(=O)c2cc(NC(=O)CCC(F)(F)F)ccc2O1	nt	nt	nt	127*
COc1cc(C2OCC3C(c4ccc5c(c4)OCO5)OC(=O)C23)ccc1O (stereo unspecified)	-5	i	-6	20
N=c1oc2ccccc2cc1C(=O)Nc1ccc(F)cc1	nt	nt	nt	120*

Screening data from PubChem.
